PubChem BioAssay (NCATS)
Where “and” joins values, the source holds several entries; their conditions need not be identical. Identical values can stand only once. Inconclusive results are not listed. Calls of active or inactive are those of the source. Calls follow the shape of the dose curve; as a rule, active = well fitted curve in the direction sought with a large enough effect; inconclusive = small, poorly fitted or top-dose-only effect, or another doubt; inactive = no such curve, though single readings can be large or run the other way. Where a SMILES comes first, the peptide text is derived from it. [ ]: non-standard residue; d: D form. pGlu = O=C1CC[C@@H](C(=O)O)N1

Experiment: qHTS Assay for Identifying Gametocytocidal Compounds (AID 743244);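 as to max response: actives lower the fluorescent signal which means gametocytes are killed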
Conditions: P. falciparum 3D7 stage III-V gametocytes, alamarBlue, 72 h; max response: hits give low values
Text: Malaria cases and deaths have dropped 50% in 29 countries since 2000 due to the combined effects of long-lasting insecticidal bednets, indoor residual spraying, and artemisinin-based combination therapies (ACTs). This success has raised hopes for malaria eradication and consequently stimulated interest in developing new reagents that block gametocyte transmission such as novel and safe gametocytocidal drugs. However, previous drug development efforts have focused primarily on the asexual parasites that cause symptoms, but not malaria transmission. Consequently, patients can remain infectious for weeks after the clearance of asexual parasites and clinical symptoms. To be transmitted from person to person via a mosquito, the parasites must switch from asexual to sexual development and produce male and female gametocytes. Malaria gametocytes consist of five stages (I, II, III, IV and V). The late stage gametocytes (III, IV and V) are difficult to be cultured in vitro and the long lifespan of mature gametocytes allows them being transmitted from host to mosquitoes unless they are completely eliminated by gametocytocidal agents. To identify gametocytocidal compounds which are capable of killing late stage P. falciparum gametocytes, a high throughput gametocyte viability assay was employed. This assay uses oxidoreduction indicator, alamarBlue, as a general measure of metabolic activity of gametocytes. Within live cells, the nonfluorescent resazurin is reduced to resorufin, a bright red fluorescence dye. Fluorescence decreases upon treatment of gametocytocidal compounds. P. falciparum gametocyte (3D7 strain) was used in this study.
The 1536-well gametocycidal viability assay was based on the previous method of Tanaka et al. Stage III-V gametocytes were tested against three compound libraries, including 4265 compounds from NCGC pharmaceutical collection, 400 from Malaria Box library, and 550 from an internal collection of kinase inhibitors. Briefly, 2.5 ul/well incomplete medium was dispensed into each well of 1,536-well plates using the Multidrop Combi followed by 23 nl compound transferring using the NX-TR Pintool (WAKO Scientific Solutions, San Diego, CA). Then, 2.5 ul/well of gametocytes was dispensed with a seeding density of 20,000 cells/well using the Multidrop Combi. The assay plates were incubated for 72 h at 37C with 5% CO2. After addition of 5 ul/well of 2X AlamarBlue dye (Life Technologies, cat. no. DAL1100), the plates were incubated for 24 h at 37C with 5% CO2 and then were read in a fluorescence detection mode (Ex = 525 nm, Em = 598 nm) on a ViewLux plate reader (PerkinElmer).
% is scaled to controls: 0 for no effect and ±100 for the full control effect; potency is read from the fitted curve at half-maximal effect.

Structure (SMILES) | max response | Potency
CCOC(=O)Cc1ccc(-c2ccccc2)cc1 | -12.4% (inactive) | 
O=C(O)CN(CC(=O)O)CC1=CC2C(=CC1=O)Oc1cc(O)c(CN(CC(=O)O)CC(=O)O)cc1C21OC(=O)c2ccccc21 (stereo not given) | 5.31% (inactive) | 
CCCCC(=O)O[C@H]1CC[C@H]2[C@@H]3CCc4cc(O)ccc4[C@H]3CC[C@]12C | -1.51% (inactive) | 
CCOc1ccc(NC(=S)Nc2ccc(OCC)cc2)cc1 | 1.34% (inactive) | 
COC1[C@@H](O[C@@H]2O[C@H](C)[C@@H](O[C@H]3C[C@@](C)(O)[C@H](OC(=O)CC(C)C)[C@H](C)O3)[C@H](N(C)C)[C@H]2O)[C@@H](CC=O)C[C@@H](C)[C@@H](O)/C=C/C=C/C[C@@H](C)OC(=O)C[C@H]1OC(C)=O (stereo not given in full) | 6% (inactive) | 
C[Si](C)(C)O[Si](C)(C)C | 4.27% (inactive) | 
C=C1CC[C@H](O)C/C1=C\C=C1/CCC[C@]2(C)[C@@H]([C@H](C)CCCC(C)C)CC[C@@H]12 | 7.84% (inactive) | 
CCCCC(CC)COS(=O)(=O)O (stereo not given) | -3.23% (inactive) | 
CN=C1C=CC(=C(c2ccc(N(C)C)cc2)c2ccc(N(C)C)cc2)C=C1 |  | 3.55 µM (active)
CO/N=C(\C(=O)N[C@@H]1C(=O)N2C(C(=O)[O-])=C(C[n+]3cccc4c3CCC4)CS[C@H]12)c1csc(N)n1 | 15.5% (inactive) | 
CS(=O)(=O)c1ccc([C@@H](O)[C@@H](COC(=O)CN)NC(=O)C(Cl)Cl)cc1 | 0.65% (inactive) | 
COc1ccc([C@@H]2CC(=O)c3c(O)cc(O[C@@H]4O[C@H](CO[C@@H]5O[C@@H](C)[C@H](O)[C@@H](O)[C@H]5O)[C@@H](O)[C@H](O)[C@H]4O)cc3O2)cc1O | 22.8% (inactive) | 
C=Cc1ccc(S(=O)(=O)O)cc1 | -6.42% (inactive) | 
CCCCCCCCCCCC(=O)N(CCO)CCO | 11.9% (inactive) | 
CCOC(=S)SSC(=S)OCC | 0.863% (inactive) | 
Nc1nc(NC2CC2)c2ncn([C@@H]3C=C[C@@H](CO)C3)c2n1 | 15.8% (inactive) | 
O=C1/C(=C\c2cccs2)CCC/C1=C\c1cccs1 | 5.47% (inactive) | 
O=C(CCCN1CCC(C(=O)c2ccc(F)cc2)CC1)c1ccc(F)cc1 | 18.4% (inactive) | 
C=CC(C)(O)CC/C=C(\C)CCC=C(C)C (stereo not given) | -0.0803% (inactive) | 
N[C@H](CC(=O)O)C(=O)O | 2.16% (inactive) | 

Structure (SMILES) | max response | Potency
C[C@@H]1C/C=C/C=C/C=C/C=C/[C@H](O[C@@H]2O[C@H](C)[C@@H](O)[C@H](N)[C@@H]2O)C[C@@H]2O[C@](O)(C[C@@H](O)C[C@H]3O[C@@H]3/C=C/C(=O)O1)C[C@H](O)[C@H]2C(=O)O | 15.6% (inactive) | 
Cc1c(C)c2c(c(C)c1OC(=O)CCC(=O)O)CC[C@@](C)(CCC[C@H](C)CCC[C@H](C)CCCC(C)C)O2 | -1.05% (inactive) | 
CC1(C)S[C@@H]2[C@H](N3C(=O)C(c4ccccc4)NC3(C)C)C(=O)N2[C@H]1C(=O)O (stereo not given in full) | 5.31% (inactive) | 
CNCC(O)c1ccc(OC(=O)C(C)(C)C)c(OC(=O)C(C)(C)C)c1 (stereo not given) | -11.6% (inactive) | 
CO | 16% (inactive) | 
CCN(CC)CCOC[C@H]1O[C@@H](O)[C@H](OCCN(CC)CC)[C@@H](O)[C@@H]1O | 6.01% (inactive) | 
COc1ccc2c(=O)c(C)c(-c3ccccc3)oc2c1CN(C)C | 1.87% (inactive) | 
C[C@]12CCC(=O)C[C@@H]1CC[C@@H]1[C@@H]2CC[C@]2(C)C=CC[C@@H]12 | -3.12% (inactive) | 
CC[C@H](C)[C@H](NC(=O)[C@H](Cc1ccccc1)NC(=O)[C@H](C)NC(=O)[C@H](CC(=O)O)NC(=O)[C@H](CCCCN)NC(=O)[C@H](CO)NC(=O)[C@@H]1CCCN1C(=O)[C@@H]1CCC(=O)N1)C(=O)NCC(=O)N[C@@H](CC(C)C)C(=O)N[C@@H](CCSC)C(N)=O ([pGlu]PSKDAFIGLM-NH2) | 13.3% (inactive) | 
CC(C)=CCC/C(C)=C/CC/C(C)=C/CC/C(C)=C/CC1=C(C)C(=O)c2ccccc2C1=O |  | 7.94 µM (active)
CCC[C@@H]1C[C@@H](C(=O)N[C@@H]([C@H]2O[C@H](SC)[C@H](O)[C@@H](O)[C@H]2O)[C@H](C)Cl)N(C)C1 | -8.48% (inactive) | 
CCCCCCCCCCCCCCCC(=O)OC[C@H](COP(=O)([O-])OCC[N+](C)(C)C)OC(=O)CCCCCCCCCCCCCCC | 1.23% (inactive) | 
CS(=O)(=O)OCC(O)C(O)COS(C)(=O)=O (stereo not given) | -2.1% (inactive) | 
CC(=O)Nc1ccc(OC(=O)c2ccccc2O)cc1 | -4.48% (inactive) | 
Cc1c(N)nc([C@H](CC(N)=O)NC[C@H](N)C(N)=O)nc1C(=O)N[C@H](C(=O)N[C@H](C)[C@@H](O)[C@H](C)C(=O)N[C@H](C(=O)NCCc1nc(-c2nc(C(=O)NCCCCN=C(N)N)cs2)cs1)[C@@H](C)O)[C@@H](O[C@@H]1O[C@@H](CO)[C@@H](O)[C@H](O)[C@@H]1O[C@H]1O[C@H](CO)[C@@H](O)[C@H](OC(N)=O)[C@@H]1O)c1cnc[nH]1 | -1.54% (inactive) and 0.24% (inactive) | 
C[Se]CC[C@H](N)C(=O)O | 8.55% (inactive) | 
OC/C=C/c1ccccc1 | 2.6% (inactive) | 
C=C1CC[C@H](O)CC1=C/C=C1\CCC[C@]2(C)[C@@H]([C@H](C)CCCC(C)(C)O)CC[C@@H]12 | -5.02% (inactive) | 
CO/N=C(/C(=O)N[C@@H]1C(=O)N2C(C(=O)O)=C(COC(N)=O)CS[C@H]12)c1ccco1 | -11% (inactive) and 13.4% (inactive) | 
O=P(O)(O)CP(=O)(O)O | -3.27% (inactive) | 
